From PubChem BioAssay (NCATS)
Where “and” joins values, the source holds several entries; their conditions need not be identical. Equal values may be shown once. Inconclusive results are not listed. Where a structure was tested more than once in an assay, its records may differ in their call. Calls of active or inactive are those of the source. Unless noted, the call rests on the fitted dose curve; in most records, active means well fitted curve in the direction sought with a large enough effect; inconclusive means small, poorly fitted or top-dose-only effect, or another doubt; inactive means no such curve, though single readings can be large; an effect the other way counts as inactive or inconclusive.

Key:
[1] = Cell Viability - SH-SY5Y (AID 544); conditions: SH-SY5Y neuroblastoma cell viability; viability change, negative = cytotoxic: at 92.2 µM (top of the series);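 further: cells exposed to compound for 40 hours; nearly all actives have a fitted effect of over 55% in size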
Summary of the method: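 Cytotoxicity measured via ATP-dependent luciferase luminescence (CellTiter-Glo) following 40 h, 37 °C exposure of 1500 SH-SY5Y cells per well. Concentration-response data were fitted with the standard Hill equation to give AC50.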

[2] = Cell Viability - Mesenchymal (AID 546);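 further: cells exposed to compound for 40 hours before reading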
Summary of the method: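 In this qHTS cytotoxicity format, glomerulus-derived human mesenchymal kidney cells received compound for 40 hr, then luciferase-based ATP quantitation. Concentration-response data were fitted with the Hill equation.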

[3] = Cellular Toxicity (caspase-3) HepG2 (AID 654);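 further: cells exposed to compound for 16 hours before reading; 0% = DMSO alone and 100% = caspase signal from 100 µM tamoxifen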
Summary of the method: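 Caspase 3/7 activation is measured as a luminescence increase (aminoluciferin substrate) after 16 h compound exposure of human hepatocarcinoma HepG2 cells. AC50 values are Hill fits, scaled between DMSO baseline and 100 uM tamoxifen stimulation.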

[4] = Cellular Toxicity (caspase-3) Jurkat (AID 655); conditions: Jurkat caspase-3 activation, luminescence, DMSO = 0%, tamoxifen = 100%; at 92.2 µM (top of the series);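 further: cells exposed to compound for 16 h at 37 °C before reading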
Summary of the method: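 Caspase 3/7 activation is scored as increased luminescence in Jurkat cells cultured with compound for 16 hours in complete medium. AC50 values come from Hill fits of qHTS concentration-response data normalized to DMSO and 100 uM tamoxifen controls.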

[5] = Cellular Toxicity (caspase-3) SHSY5Y (AID 657)
Summary of the method: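 Cells plated and incubated 5 h at 37 °C, dosed over a concentration range, incubated 16 h, then given Caspase-Glo 3/7 reagent for 1 h at room temperature before luminescence reading. Staurosporine (10 uM) defined full stimulation.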

[6] = Cellular Toxicity (caspase-3) BJ (AID 658)
Summary of the method: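 Plated BJ cells (1000/well) rested 5 hr, received compound for 16 hr at 37 °C, then Caspase-Glo 3/7 reagent for 1 hr at room temperature before luminescence reading.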

[7] = Cellular Toxicity (caspase-3) MRC-5 (AID 659)
Summary of the method: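 Apoptosis readout in MRC-5 cells: luciferase light generated after caspase 3/7 cleaves a peptide-aminoluciferin substrate, measured post 16 hr compound incubation at 37 °C.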

[8] = Cellular Toxicity (caspase-3) Mesangial (AID 660);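 further: combined caspase 3 and 7 activity read by Caspase-Glo luminescence; cells exposed to compound for 16 h before the caspase read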
Summary of the method: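 Caspase 3/7 activation measured by Caspase-Glo 3/7 luminescence (20 min, room temperature) following 16 h exposure of mesangial cells (1000/well); AC50 from Hill-equation fit, normalized to DMSO and 100 uM tamoxifen.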

[9] = Cellular Toxicity (caspase-3) SK-N-SH (AID 661)
Summary of the method: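 Caspase 3/7 activation was read by luminogenic substrate cleavage after 16 hour treatment of SK-N-SH cells. Signal was scaled between DMSO and 10 uM staurosporine, and concentration-response data were fitted with the Hill equation for AC50.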

[10] = Cellular Toxicity (caspase-3) H-4-II-E (AID 663)
Summary of the method: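 Caspase 3/7 activation measured in H-4-II-E cells in complete culture medium after 16 hr treatment at 37 °C, using luciferase-coupled substrate readout; AC50 values come from Hill-equation fits of normalized concentration-response data.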

[11] = Cellular Toxicity (caspase-3) N2a (AID 665); conditions: N2a cells, luminescence, normalized: DMSO 0%, 10 µM staurosporine 100%; at 92.2 µM (top of the series);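 further: compound exposure lasted 16 h at 37 °C before readout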
Summary of the method: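 Caspase-3/7 activation measured as luminescence from Caspase-Glo reagent (1 h, room temperature) after 16 h compound exposure of mouse N2a cells. AC50 values from Hill-equation concentration-response, scaled between DMSO and 10 uM staurosporine.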

[12] = Cellular Toxicity (caspase-3) NIH 3T3 (AID 666);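 further: caspase signal read after 16 h compound exposure; 0% = DMSO basal and 100% = 100 µM tamoxifen stimulation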
Summary of the method: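 Caspase-Glo 3/7 luminescence reported caspase activation in 1000 NIH 3T3 cells/well after 16 h compound exposure at 37 C. DMSO set basal and 100 uM tamoxifen set 100% stimulation; concentration-response modeled with the Hill equation for AC50.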

[13] = target: Thyroid hormone receptor beta (Homo sapiens) (UniProt P10828); assay: qHTS assay for small molecule agonists of thyroid hormone receptor beta signaling (AID 588545; calls by dose curve;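 further: 0% = DMSO only and 100% = 10 nM T3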)
Summary of the method: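 Compounds were tested as agonists in TR-UAS-bla-GripTite HEK 293 cells. After 18 hrs at 37 C, CCF4 substrate was added and fluorescence read after 2 hrs at room temperature.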

[14] = qHTS assay for small molecule antagonists of retinoid X receptor alpha signaling (AID 588546); conditions: HEK293T RXRa-UAS-bla, beta-lactamase ratio, antagonist mode; measured here: W530 green channel, cytotoxicity proxy;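 further: cells stimulated with 9-cis-retinoic acid as agonist; on the % scale 0 is the no-effect control and ±100 the full control effect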
Summary of the method: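 Beta-lactamase reporter inhibition, read as CCF4 fluorescence ratio (ex 405, em 460/530 nm) after 2 h at RT. HEK293T UAS-bla cells, 2500/well, were stimulated with 9-cis-RA at 500 or 100 nM final alongside test compound for 18 h at 37 C.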

[15] = target: Thyroid hormone receptor beta (Homo sapiens) (UniProt P10828); assay: qHTS assay for small molecule antagonists of thyroid hormone receptor beta signaling (AID 588547; active means well fitted inhibition curve with a large enough effect in the signal ratio, with a control signal flat, not every such curve was filed as active; the % refers to the signal ratio;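 further: cells stimulated with 0.4 nM T3 agonist during compound exposure; on the % scale 0 is the no-effect control and ±100 the full control effect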); conditions: TR-UAS-bla HEK293, beta-lactamase ratio, antagonist mode, 18 h
Summary of the method: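 TR-UAS-bla GripTite HEK293 cells in 2% charcoal/dextran FBS medium were preincubated 4 h at 37 C, given compound (0.59 nM to 92 uM) plus 0.4 nM T3 (final) for 18 h, then CCF4 for 2 h at RT; Hill fit gave IC50.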

[16] = target: Tumor necrosis factor (Homo sapiens) (UniProt P01375); assay: qHTS assay to identify small molecules that stimulate Tumor Necrosis Factor-alpha (TNF-alpha) secretion (AID 651757; active means well fitted curve in the direction sought with a large enough effect in the signal ratio; the % refers to the signal ratio; further: 0% is about no effect)
Summary of the method: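 Secreted TNF-alpha quantified by TR-FRET sandwich of two labeled anti-TNF-alpha antibodies, incubated 3 hr at room temperature. Preceded by 17 hr, 37 C compound treatment of THP-1 cells at 3000 cells/well.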

[17] = qHTS assay for environmental chemicals that activate the Aryl hydrocarbon Receptor (AhR) signaling pathway (AID 651777); conditions: 1A2-DRE human hepatoma cells, luciferase, 24 h; activation: stronger effect = higher value; further: nearly all actives have a fitted effect of over 15% in size; further: potency means the concentration at half of the fitted maximal effect; on activation: % of control where 0% means no effect
Summary of the method: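 Induction of CYP1A2 transcription through AhR is detected by luciferase in 1A2-DRE hepatoma cells. Compounds or DMSO act for 24 hr at 37 C before a 30 min One-Glo step at room temperature.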

[18] = target: Peroxisome proliferator-activated receptor alpha (Homo sapiens) (UniProt Q07869); assay: qHTS assay for small molecule agonists of the peroxisome proliferator-activated receptor alpha (PPARalpha) signaling pathway (AID 651778); conditions: PathHunter PPARalpha complementation, chemiluminescence, 6 h; stronger effect = higher value; further: % of control where 0% means no effect
Summary of the method: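 Cells plated at 2,000/well and held overnight at 37 C, 5% CO2, then compound added by pin tool for 6 hr; after PathHunter detection reagent and 60 min at room temperature, chemiluminescence from enzyme complementation was read.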

[19] = qHTS assay for small molecule agonists of the antioxidant response element (ARE) signaling pathway measured by Nrf2-dependant transcriptional activity (AID 720636; active means well fitted curve in the direction sought with a large enough effect in the repeat runs; an effect the other way counts as inactive or inconclusive;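 further: HepG2 cells with an ARE-driven luciferase reporter; % of control where 0% means no effect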)
Summary of the method: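 We exposed ARE-luc HepG2 cells, seeded in assay medium with 1% dialyzed FBS and allowed 6 hr to adhere, to test compounds overnight (16 hr, 37 C) before measuring luciferase with ONE-Glo.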

[20] = target: Nuclear receptor subfamily 1 group I member 2 (Rattus norvegicus) (UniProt Q9R1A7); assay: qHTS assay for small molecule activators of the rat pregnane X receptor (rPXR) signaling pathway (AID 651751; call rule not given here; further: 0% is about no effect); conditions: rPXR reporter cells, luciferase (One-Glo), 24 h
Sequence of Nuclear receptor subfamily 1 group I member 2 (Rattus norvegicus) (Q9R1A7 whole entry, looked up): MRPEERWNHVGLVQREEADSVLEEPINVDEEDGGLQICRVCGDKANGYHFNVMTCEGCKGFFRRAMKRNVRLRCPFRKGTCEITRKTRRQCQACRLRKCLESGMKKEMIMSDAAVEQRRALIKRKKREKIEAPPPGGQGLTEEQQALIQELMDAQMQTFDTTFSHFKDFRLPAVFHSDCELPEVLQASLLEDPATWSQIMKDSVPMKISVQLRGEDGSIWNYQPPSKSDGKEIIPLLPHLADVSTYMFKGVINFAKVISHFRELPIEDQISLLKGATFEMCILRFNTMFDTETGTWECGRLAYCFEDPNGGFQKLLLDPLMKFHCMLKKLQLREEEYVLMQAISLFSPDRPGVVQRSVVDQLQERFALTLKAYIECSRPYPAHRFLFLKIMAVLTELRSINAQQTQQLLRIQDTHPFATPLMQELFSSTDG

Sequence of Tumor necrosis factor (Homo sapiens) (P01375 whole entry, looked up): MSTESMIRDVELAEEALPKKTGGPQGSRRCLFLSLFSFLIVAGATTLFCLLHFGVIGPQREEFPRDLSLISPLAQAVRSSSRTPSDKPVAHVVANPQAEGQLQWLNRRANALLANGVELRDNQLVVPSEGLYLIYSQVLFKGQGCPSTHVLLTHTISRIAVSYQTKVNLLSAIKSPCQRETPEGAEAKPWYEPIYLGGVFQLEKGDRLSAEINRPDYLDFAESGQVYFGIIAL
Sequence of Peroxisome proliferator-activated receptor alpha (Homo sapiens) (Q07869 whole entry, looked up): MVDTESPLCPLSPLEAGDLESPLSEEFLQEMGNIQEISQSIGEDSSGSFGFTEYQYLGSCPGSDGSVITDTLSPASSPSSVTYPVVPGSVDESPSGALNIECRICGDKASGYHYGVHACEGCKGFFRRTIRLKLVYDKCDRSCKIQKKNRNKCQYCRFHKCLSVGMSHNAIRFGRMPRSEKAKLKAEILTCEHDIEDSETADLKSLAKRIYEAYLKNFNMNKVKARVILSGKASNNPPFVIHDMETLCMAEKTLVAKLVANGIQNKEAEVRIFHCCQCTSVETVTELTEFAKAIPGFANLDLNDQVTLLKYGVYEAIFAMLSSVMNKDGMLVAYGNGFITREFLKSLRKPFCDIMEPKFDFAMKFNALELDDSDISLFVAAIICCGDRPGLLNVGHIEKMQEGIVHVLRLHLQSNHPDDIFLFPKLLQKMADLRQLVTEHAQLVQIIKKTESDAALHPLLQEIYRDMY
Sequence of Thyroid hormone receptor beta (Homo sapiens) (P10828 whole entry, looked up): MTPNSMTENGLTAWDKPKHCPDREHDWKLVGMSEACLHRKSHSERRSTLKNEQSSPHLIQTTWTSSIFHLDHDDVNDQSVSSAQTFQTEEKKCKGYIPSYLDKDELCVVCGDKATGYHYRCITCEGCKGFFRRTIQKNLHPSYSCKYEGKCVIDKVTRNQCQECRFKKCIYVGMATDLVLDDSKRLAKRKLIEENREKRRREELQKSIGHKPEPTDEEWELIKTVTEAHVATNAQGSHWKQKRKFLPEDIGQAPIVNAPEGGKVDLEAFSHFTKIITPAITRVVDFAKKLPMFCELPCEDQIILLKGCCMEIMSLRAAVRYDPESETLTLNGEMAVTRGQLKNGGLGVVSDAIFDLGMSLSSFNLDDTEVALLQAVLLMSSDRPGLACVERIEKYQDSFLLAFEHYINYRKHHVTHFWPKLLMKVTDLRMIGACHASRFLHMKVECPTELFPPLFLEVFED

ClC1=C(Cl)C2(Cl)C3C(Cl)C=CC3C1(Cl)C2(Cl)Cl (stereo not given)
inactive: Potency [1] | outcome [2] | outcome [3] | caspase-3 activation [4] 5.51% | outcome [5] | outcome [6] | outcome [7] | outcome [8] | outcome [9] | outcome [10] | caspase-3 activation [11] -3.13% | outcome [12] | outcome [13] | activity change % (negative = inhibition) [15] -18.9% | outcome [16] | activation [17] -0.719% | max response [18] 4.41% | outcome [19] | max response [20] -2.14%
-16.9%: max response [14]

O=C(O)COc1ccc(Cl)cc1Cl
inactive: Potency [1] | outcome [2] | outcome [3] | caspase-3 activation [4] -0.262% and -0.585% | outcome [5] | outcome [6] | outcome [7] | outcome [8] | outcome [9] | outcome [10] | caspase-3 activation [11] -2.05% and -1.8% | outcome [12] | outcome [16] | max response [18] 0.368% [middle of 4 runs] | outcome [19] | max response [20] -0.13% [middle of 4 runs]

C=CCc1ccc2c(c1)OCO2
inactive: Potency [1] | outcome [2] | outcome [3] | caspase-3 activation [4] 1.31% | outcome [5] | outcome [6] | outcome [7] | outcome [8] | outcome [9] | outcome [10] | caspase-3 activation [11] -4.3% | outcome [12] | outcome [13] | activity change % (negative = inhibition) [15] -3.5% | outcome [16] | max response [18] -3.48% | outcome [19] | max response [20] 3.14%
-5.37%: max response [14]

CNC(=O)O/N=C/C(C)(C)SC
inactive: Potency [1] | outcome [2] | outcome [3] | caspase-3 activation [4] -0.602% | outcome [5] | outcome [6] | outcome [7] | outcome [8] | outcome [9] | outcome [10] | caspase-3 activation [11] -2.85% | outcome [12] | outcome [13] | activity change % (negative = inhibition) [15] -3.92% and 16.1% and 0.362% | outcome [16] | activation [17] -0.995% and 0.0962% | max response [18] 4.62% and -1.35% and -3.37% | outcome [19]
active: Potency [17] 39.8 µM
-9.38% and -5.02% and 4.99%: max response [14]

c1ccc(N=Nc2ccccc2)cc1
inactive: Potency [1] | outcome [2] | outcome [3] | outcome [5] | outcome [6] | outcome [7] | outcome [8] | outcome [9] | outcome [10] | caspase-3 activation [11] -2.4% | outcome [12] | outcome [13] | activity change % (negative = inhibition) [15] 5.03% and -8.04% | outcome [16] | activation [17] -0.472% and 1.23% | max response [18] -0.415% and -1.69% | outcome [19] | max response [20] -2.25% and 1.3%
active: caspase-3 activation [4] 92%
-17.4% and -6.96%: max response [14]

ClC1=C(Cl)C2(Cl)C3C4C=CC(C4)C3C1(Cl)C2(Cl)Cl (stereo not given)
-0.359%: max response [14]
inactive: Potency [1] | outcome [2] | outcome [3] | caspase-3 activation [4] 6.54% | outcome [5] | outcome [6] | outcome [7] | outcome [8] | outcome [9] | outcome [10] | caspase-3 activation [11] 2.47% | outcome [12] | outcome [13] | activity change % (negative = inhibition) [15] -26.2% | outcome [16] | activation [17] 0.192% | outcome [19] | max response [20] 5.53%

CNC(=O)N(C)c1nnc(C(C)(C)C)s1
inactive: outcome [13] | activity change % (negative = inhibition) [15] -7.26% | activation [17] 3.03% | max response [18] -3.93% | max response [20] 4.69%
-11.1%: max response [14]
